“And” between values parts separate entries of the source, which are not always exact repeats. Equal entries are not always repeated. Inconclusive results are not listed. A number with no mark means an inactive call. The source made the active and inactive calls. The call rests on the fitted dose curve; in most records, active means well fitted curve in the direction sought with a large enough effect; inconclusive means small, poorly fitted or top-dose-only effect, or another doubt; inactive means no such curve, though single readings can be large; an effect the other way counts as inactive or inconclusive.

Experiment [1] in a line: Viability qHTS for spleen associated tyrosine kinase inhibitor (SYKi) naive MV4-11 cells (AID 1963823). Further: nearly all actives have a fitted effect of over 40% in size. In outline: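 SYK inhibitor-naive MV4-11 cells, 500 per well, exposed to compounds for 72 hr at 37 C, 5% CO2. Viability read as CellTiter-Glo luminescence after 10 min at room temperature.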
A general note: In qHTS, concentration-response curves come from the screen itself.

Experiment [2] can be described thus: Viability qHTS for spleen associated tyrosine kinase inhibitor (SYKi) drug resistant MV4-11 cells (AID 1963824). Further: nearly all actives have a fitted effect of over 35% in size. An outline of the steps: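 CellTiter-Glo luminescence, read 10 min after reagent addition, reports viability after a 72 hr compound exposure. Cells are an MV4-11 line made resistant to SYK inhibition, seeded at 500 per well onto compound-containing plates.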

Experiment [3] can be described thus: Cellular viability qHTS for adrenocortical cancer (ACC) cell line SW-13 (AID 1963989). Further: nearly all actives have a fitted effect of over 65% in size.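 On activity (max response): cells grown in serum-free medium with ITS supplement; on the % scale 0 is the no-effect control and ±100 the full control effect.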 The following applies: SW-13 ACC cells viability, CellTiter-Glo, 48 h; activity (max response): hits give low values. An outline of the steps: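 IC50 and maximal-response values come from four-parameter logistic fits of titration data. SW-13 cells in serum-free medium received compounds (up to 46 uM final) for 48 h before CellTiter-Glo luminescence.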
Potency means the concentration at half of the fitted maximal effect.

In the case of `CN(C)CCN1C(=O)c2cccc3cc(NC(N)=O)cc(c23)C1=O`, the results for the Potency in experiment [1], in experiment [2] and in experiment [3] were 4.17 µM (active), 4.17 µM (active) and 17.8 µM (active), respectively.
Regarding `O=[N+]([O-])c1ccc(O)c2ncccc12`, the Potency was 2.99 µM (active) and 4.68 µM (active) in experiment [1]; 7.5 µM (active) and 4.68 µM (active) in experiment [2]; 2.91 µM (active) and 10 µM (active) in experiment [3].
Take `CNC(=O)[C@H](Cc1c[nH]c2ccccc12)NC(=O)[C@@H](CC(=O)NO)CC(C)C`: the Potency in experiment [1] was 9.34 µM (active); in experiment [2], 10.5 µM (active). The activity (max response) in experiment [3] was -15.7%.
In the case of `CC(C)(O)CNc1ncc(-c2ccnc(Nc3ccncc3)n2)c(CC2CC2)n1`, the Potency in experiment [1] is 1.48 µM (active); in experiment [2], 1.18 µM (active); in experiment [3], 14.1 µM (active).
As for `O=C(O)c1ccccc1-c1ccc(C(F)(F)F)cc1`, the Potency result in experiment [1] and in experiment [2] was “inactive” each time. In addition, in experiment [3], the activity (max response) was 8.51%.
On to `COc1cc2ncnc(Nc3ccc(O)c(Br)c3)c2cc1OC`, for which the Potency was 1.16 µM (active) and 662 nM (active) in experiment [1]; 1.64 µM (active) and 1.66 µM (active) in experiment [2]; 3.55 µM (active) in experiment [3].
Take `CCOC(=O)c1ccnc(CNCC(=O)N(CC)CCN(C)C)c1`: the Potency entry in experiment [1] and in experiment [2] was “inactive” in each case. For the same compound, the activity (max response) in experiment [3] was -23.8%.
For the compound `C[C@H](NC(=O)c1c(N)nn2cccnc12)c1cc2cccc(C#Cc3cnn(C)c3)c2c(=O)n1-c1ccccc1`, the Potency in experiment [1] and in experiment [2] was 7.23 µM (active) throughout. In experiment [3], the activity (max response) was -17.5%.
`O=C(NCCN1CCOCC1)c1ccc(Cl)cc1`: the Potency result in experiment [1] and in experiment [2] was “inactive” throughout. Besides, the activity (max response) in experiment [3] is 1.07%.
Take `CC[C@@]1(O)C(=O)OCc2c1cc1n(c2=O)Cc2c-1nc1ccccc1c2CCNC(C)C`: the figures for the Potency in experiment [1], in experiment [2] and in experiment [3] were 0.0059 µM (active), 0.0059 µM (active) and 0.0823 µM (active), respectively.
